The supplement of paper PMC8728848
Shown is part of a subset that was picked to be rich in the strongest signals.

The substances below were run on GlcNAc(b1-4)GlcNAc(b1-4)GlcNAc(b1-4)GlcNAc(b1-4)GlcNAc (assay: glycan array binding signal (z-score within array); higher = stronger binding). Conditions: glycan notation: IUPAC condensed, linker removed.
How it was run: (§1)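 From the Consortium for Functional Glycomics database, 3228 arrays were curated, keeping only those whose protein sequence was available. Binding is given as a within-array Z-score averaged across arrays sharing a protein sequence and across linkers. Negative Z-scores can be read as non-binding.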

Chain of CHI3L1 (Homo sapiens), P36222 (P36222 whole entry): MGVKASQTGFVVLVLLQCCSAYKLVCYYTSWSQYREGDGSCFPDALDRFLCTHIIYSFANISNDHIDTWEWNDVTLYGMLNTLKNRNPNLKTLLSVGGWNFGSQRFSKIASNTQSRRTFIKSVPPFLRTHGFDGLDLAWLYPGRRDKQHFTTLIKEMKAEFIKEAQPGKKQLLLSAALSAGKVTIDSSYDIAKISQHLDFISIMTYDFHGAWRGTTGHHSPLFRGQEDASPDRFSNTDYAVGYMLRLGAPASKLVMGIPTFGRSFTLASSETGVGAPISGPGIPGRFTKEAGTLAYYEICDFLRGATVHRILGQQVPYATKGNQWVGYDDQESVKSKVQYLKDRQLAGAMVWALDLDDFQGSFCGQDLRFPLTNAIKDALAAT
Chain of PILRb (Mus musculus), Q2YSF2 (Q2YSF2 entry or part of it): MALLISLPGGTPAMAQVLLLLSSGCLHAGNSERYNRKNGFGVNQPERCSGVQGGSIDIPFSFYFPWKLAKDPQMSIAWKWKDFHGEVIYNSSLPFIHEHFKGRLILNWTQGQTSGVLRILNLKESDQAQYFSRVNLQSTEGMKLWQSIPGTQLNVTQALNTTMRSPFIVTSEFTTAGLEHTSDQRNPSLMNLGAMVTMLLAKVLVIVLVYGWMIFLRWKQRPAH
Chain of wLAT-1A (Homo sapiens), Q01650 (Q01650 whole entry): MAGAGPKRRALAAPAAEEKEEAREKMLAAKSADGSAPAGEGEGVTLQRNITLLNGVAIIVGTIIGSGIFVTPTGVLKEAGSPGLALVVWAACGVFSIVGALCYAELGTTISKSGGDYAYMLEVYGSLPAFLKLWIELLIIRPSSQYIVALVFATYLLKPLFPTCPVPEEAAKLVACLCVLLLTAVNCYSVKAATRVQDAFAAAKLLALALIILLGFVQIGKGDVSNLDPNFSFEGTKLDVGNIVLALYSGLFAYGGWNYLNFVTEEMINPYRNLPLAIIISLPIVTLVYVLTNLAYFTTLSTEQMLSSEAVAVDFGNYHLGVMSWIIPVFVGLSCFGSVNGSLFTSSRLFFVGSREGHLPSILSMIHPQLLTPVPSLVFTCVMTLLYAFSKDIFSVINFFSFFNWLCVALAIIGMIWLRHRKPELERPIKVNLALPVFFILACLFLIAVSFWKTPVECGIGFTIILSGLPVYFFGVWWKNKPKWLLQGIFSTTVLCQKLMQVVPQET
Chain of Regenerating Gene IV (Homo sapiens), Q9BYZ8 (Q9BYZ8 whole entry, looked up): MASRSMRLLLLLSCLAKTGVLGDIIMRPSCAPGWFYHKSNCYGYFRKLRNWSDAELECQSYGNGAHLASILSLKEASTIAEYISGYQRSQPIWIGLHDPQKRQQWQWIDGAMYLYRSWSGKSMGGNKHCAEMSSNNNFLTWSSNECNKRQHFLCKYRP
Chain of Neurocan (Homo sapiens), O14594 (O14594 other isoform, or with tags, fused parts or gaps): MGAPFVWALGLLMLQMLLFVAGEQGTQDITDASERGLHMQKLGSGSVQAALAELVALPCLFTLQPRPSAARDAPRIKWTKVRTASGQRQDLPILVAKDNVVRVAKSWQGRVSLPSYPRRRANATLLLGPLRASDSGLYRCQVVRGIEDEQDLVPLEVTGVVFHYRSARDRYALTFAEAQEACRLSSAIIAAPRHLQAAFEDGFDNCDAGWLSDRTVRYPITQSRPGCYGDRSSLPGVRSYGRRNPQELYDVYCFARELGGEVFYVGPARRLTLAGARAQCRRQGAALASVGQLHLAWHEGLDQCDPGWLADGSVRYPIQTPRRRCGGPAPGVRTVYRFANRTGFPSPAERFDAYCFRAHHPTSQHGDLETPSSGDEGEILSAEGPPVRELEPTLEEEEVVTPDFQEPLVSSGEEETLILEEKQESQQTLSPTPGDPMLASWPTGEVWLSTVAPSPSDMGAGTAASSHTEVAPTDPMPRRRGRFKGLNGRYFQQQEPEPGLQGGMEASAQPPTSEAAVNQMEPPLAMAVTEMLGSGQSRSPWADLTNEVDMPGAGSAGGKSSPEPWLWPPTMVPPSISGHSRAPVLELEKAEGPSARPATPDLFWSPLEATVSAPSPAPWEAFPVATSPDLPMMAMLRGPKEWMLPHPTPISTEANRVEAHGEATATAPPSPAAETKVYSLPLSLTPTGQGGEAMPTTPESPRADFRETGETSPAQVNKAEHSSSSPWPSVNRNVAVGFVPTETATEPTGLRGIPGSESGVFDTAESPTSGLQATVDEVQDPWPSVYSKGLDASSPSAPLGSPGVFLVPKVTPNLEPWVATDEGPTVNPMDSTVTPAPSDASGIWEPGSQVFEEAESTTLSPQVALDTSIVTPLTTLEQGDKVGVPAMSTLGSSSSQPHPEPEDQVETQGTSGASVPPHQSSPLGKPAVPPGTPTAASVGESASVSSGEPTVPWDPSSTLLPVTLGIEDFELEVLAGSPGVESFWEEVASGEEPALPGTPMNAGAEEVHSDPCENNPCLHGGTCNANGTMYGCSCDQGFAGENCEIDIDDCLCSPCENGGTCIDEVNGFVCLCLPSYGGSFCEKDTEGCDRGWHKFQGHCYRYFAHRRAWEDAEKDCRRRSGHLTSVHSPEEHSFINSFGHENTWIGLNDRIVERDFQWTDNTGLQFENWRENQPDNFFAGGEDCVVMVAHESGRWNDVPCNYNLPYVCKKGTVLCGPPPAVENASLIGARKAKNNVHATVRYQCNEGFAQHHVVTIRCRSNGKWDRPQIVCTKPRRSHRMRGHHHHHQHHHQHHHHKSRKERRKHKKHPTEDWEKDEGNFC
Chain of PILRa (Mus musculus), Q2YSF3 (Q2YSF3 entry or part of it): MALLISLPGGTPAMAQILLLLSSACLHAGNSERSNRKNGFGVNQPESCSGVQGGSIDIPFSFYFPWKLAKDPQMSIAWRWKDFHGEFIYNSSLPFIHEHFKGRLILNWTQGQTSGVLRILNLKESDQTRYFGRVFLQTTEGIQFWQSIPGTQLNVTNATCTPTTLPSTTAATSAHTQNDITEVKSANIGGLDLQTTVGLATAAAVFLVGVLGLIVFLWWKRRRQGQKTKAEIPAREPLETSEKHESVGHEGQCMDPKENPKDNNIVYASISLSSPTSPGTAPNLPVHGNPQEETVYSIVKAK
Chain of Avaren (Actinomycete K97) (chain, as listed by the source): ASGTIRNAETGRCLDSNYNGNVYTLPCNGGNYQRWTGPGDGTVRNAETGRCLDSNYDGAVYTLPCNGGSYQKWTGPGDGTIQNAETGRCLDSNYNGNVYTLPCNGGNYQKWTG

Substance | glycan array binding signal (z-score)
Neurocan (Homo sapiens), O14594 | -0.99
CHI3L1 (Homo sapiens), P36222 | 14.5
PILRb (Mus musculus), Q2YSF2 | -0.432
Siglec-8 (Homo sapiens), Q9NYZ4 | -0.111

These substances were tested on GlcNAc(b1-6)GalNAc in the same assay as above. Conditions: glycan notation: IUPAC condensed, linker removed.
How it was run: as §1

Substance | glycan array binding signal (z-score)
wLAT-1A (Homo sapiens), Q01650 | 0.369
Avaren (Actinomycete K97) | -0.119
PILRb (Mus musculus), Q2YSF2 | -0.025

These substances were tested on GlcNAc3Prop(b1-4)GlcNAc in the same assay as above. Conditions: glycan notation: IUPAC condensed, linker removed.
How it was run: as §1

Substance | glycan array binding signal (z-score)
PILRa (Mus musculus), Q2YSF3 | -0.331
wLAT-1A (Homo sapiens), Q01650 | 0.213
Regenerating Gene IV (Homo sapiens), Q9BYZ8 | -0.463
CHI3L1 (Homo sapiens), P36222 | -0.044
